AMA1-RON2 inh: disrupts binding of P. falciparum AMA1 to RON2 | AID 720542 | Potency, µM (doses to about 58.2 µM), for the others: at the highest dose activity change, negative = inhibition, most hits filed as inhibitors | AlphaScreen AMA1-biotinylated RON2 peptide binding | 360,000 tested, 0.2% active;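 also: 0% = vehicle wells and -100% = peptide control; nearly all actives have a fitted effect of over 45% in size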
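AMA1 (3D7) with his tag at 25 nM final met compounds first, then biotinylated RON2 peptide at 25 nM; detection used donor plus acceptor beads, 10 µg/mL apiece, read by AlphaScreen after 30 min at room temperature.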
AmpC inh detg: inhibitors of E. coli AmpC beta-lactamase with detergent; P00811; 370,000 tested, 0.041% active; Potency, µM (top dose mostly 114 µM), inactives show top-dose activity change, negative = inhibition, most hits filed as inhibitors; AmpC hydrolysis of nitrocefin, absorbance 480 nm, 0.01% Triton; AID 485294;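 also: 0% = no-compound wells and -100% = no-enzyme wells; nearly all actives have a fitted effect of over 25% in size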
Target sequence (P00811 whole entry, looked up): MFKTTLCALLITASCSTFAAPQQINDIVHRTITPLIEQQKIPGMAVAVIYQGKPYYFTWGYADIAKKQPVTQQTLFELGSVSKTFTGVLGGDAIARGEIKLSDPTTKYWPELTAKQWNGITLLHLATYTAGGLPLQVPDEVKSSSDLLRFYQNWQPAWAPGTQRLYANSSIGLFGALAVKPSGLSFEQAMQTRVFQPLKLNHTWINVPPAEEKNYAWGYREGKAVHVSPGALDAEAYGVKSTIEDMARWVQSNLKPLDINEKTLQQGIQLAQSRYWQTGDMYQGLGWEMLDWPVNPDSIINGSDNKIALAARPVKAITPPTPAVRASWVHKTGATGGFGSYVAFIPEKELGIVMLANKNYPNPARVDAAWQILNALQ
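20 mM phosphate pH 7.0 + 0.01% (detergent screen) or 0.0001% Triton X-100; 5.3 nM AmpC reagent; cpd preinc 15 min RT; nitrocefin (800 uM stock) to start; A480 q20 s × 4 min; Activity was normalised to no-enzyme and no-compound control wells.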
Lassa entry inh: blocks Lassa virus binding to or entry into cells. Lassa virus pseudotype entry inhibition, cell reporter. Potency, µM (doses to about 37.9 µM), for the others: at the top dose activity change, negative = inhibition, hits mostly inhibitors. 300,000 tested, 1.2% active; calls by dose curve; tested in HEK293 cells; also: nearly all actives have a fitted effect of over 50% in size
AmpC inh no detg: AmpC beta-lactamase inhibition without detergent; P00811; AmpC nitrocefin hydrolysis, absorbance 480 nm, 0.0001% Triton; Potency, µM (top dose mostly 57.1 µM), without a hit: at the highest dose activity change, negative = inhibition, usual class: inhibitors; 330,000 tested, 0.52% active;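 also: plate controls were no compound for no effect and no enzyme for full effect; nearly all actives have a fitted effect of over 20% in size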
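AmpC (5.3 nM in the dispensed reagent) in 20 mM phosphate pH 7.0 with 0.01% (detergent screen) or 0.0001% Triton X-100 was preincubated with compounds for 15 min at room temperature. Nitrocefin was then added from an 800 uM solution, and hydrolysis was followed at 480 nm.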
Marburg entry inh: Marburg virus entry inhibition | Marburg virus pseudotyped entry inhibition, cell reporter | Potency, µM (titrated, usually from 37.8 µM), for the others: top-dose activity change, negative = inhibition, most hits filed as inhibitors | 300,000 tested, 1.8% active | AID 540276; calls by dose curve; tested in HEK293 cells
The depositor's hits bear a star; ? = inconclusive; . = no result given; ! = not active in a repeat; [ ] = dose if it differs, or a comment. Only some compounds are listed: those with a hit (about 2.3% of all), similar ones and a draw of the others. Unless noted, calls follow the shape of the dose curve; as a rule, active = well fitted curve in the direction sought with a large enough effect; inconclusive = small, poorly fitted or top-dose-only effect, or another doubt; inactive = no such curve, though single readings can be large; an effect the other way counts as inactive or inconclusive. Unless noted, % is scaled to controls: 0 for no effect and ±100 for the full control effect; potency is read from the fitted curve at half-maximal effect.

SMILES	AMA1-RON2 inh	AmpC inh detg	Lassa entry inh	AmpC inh no detg	Marburg entry inh
CCc1nccc2c1nc(-c1nonc1N)n2CC	.	.	25µM*	.	.
COc1ccc(NC(=O)c2ccc(-c3ccc(-c4noc(C)n4)cc3C)cc2)cc1N1CCN(C)CC1	?	-6%	?	257%	2.5µM*
O=C(NCCc1ccc(Cl)cc1)C1CCN(Cc2cc3ccccc3n2Cc2ccccc2)CC1	.	-4%	-21%[46.1 µM]	.	.
COc1ccc(C(NC(C)=O)c2ccc3cccnc3c2O)c(OC)c1 (stereo not given)	-39%	-13%	6.3µM*	0%	?
COc1ccc(-c2cc3nc4n(c(=O)c3s2)CCCCC4)cc1	-4%	0%	4%[46.1 µM]	13%	?
O=C(Nc1ccc(Cl)cc1)Nc1ccc(N2CCCC2)c(S(=O)(=O)Nc2ccccc2Cl)c1	-12%	2%	5µM*	-46%	1.6µM*
CCN(CC)S(=O)(=O)c1cc(NC(=O)Cc2ccsc2)ccc1C	17%	-7%	0.46µM*	-30%	-17%
COc1ccc(CN(C)C(=O)c2cccc(NC(=O)CC3SC(N4CCCCC4)=NC3=O)c2)c(OC)c1 (stereo not given)	5%	.	7.1µM*	.	10µM*
Cc1cccc(N2CCN(C(=O)C3CCN(c4ncnc5c4nc4n5CCCCC4)CC3)CC2C)c1 (stereo not given)	-8%	?	10µM*	164%	?
O=C(CCCCCNc1nc(=S)[nH]c2ccccc12)NCCc1ccc(Cl)cc1	35%	-5%	-2%	20µM*	?
COc1cccc(-n2sc3c(c2=S)-c2cc(OC)ccc2NC3(C)C)c1	22µM*	?	?	-25%	?
COc1ccc(-n2c(=O)c3c4c(sc3n(Cc3ccc(F)cc3)c2=O)CCCC4)c(OC)c1	.	9%	4%[46.1 µM]	.	5%[46.1 µM]
Brc1ccc(N=Nc2ccc3ccccc3n2)cc1	?	3%	1.1µM*	-9%	?
COc1ccc([C@]23Cc4ccccc4[C@H](O2)C2=C(O3)C(=O)c3ccccc3C2=O)cc1	.	.	.	.	11%[14.2 µM]
Cc1ccc2c(c1)C(N1CCN(C)CC1)=Nc1cccnc1N2	.	.	8%	.	11µM*!
COC(=O)c1[nH]c2cc(C)ccc2c1NC(=O)CN1CCOCC1	0%	-4%	25%[46.1 µM]	-2%	?
Cc1ccc(NN=C2c3ccccc3-c3ccccc32)cc1	-10%	?	?	11µM*	2%
Cc1cc(/C=N/NC(N)=S)c(C)n1-c1ccc(Cl)c(Cl)c1	40%	-2%	?	?	?
COc1cc(OC)c(NC(=O)CN2C(=O)CCn3nc(-c4cccn4C)cc32)cc1Cl	.	2%	16%[46.1 µM]	.	.
COc1ccc(NC(=O)CCc2c(C)nc3c(-c4ccccc4)c(C)nn3c2C)cc1Cl	.	-1%	3%[46.1 µM]	.	-3%[46.1 µM]
CCN1C(=NCc2ccccc2)N[C@@H](CCc2ccccc2)[C@H](C(=O)OC)[C@H]1C	.	.	.	.	-18%[14.2 µM]
CCCC1O[C@@H]2C[C@H]3[C@@H]4CCC5=CC(=O)C=C[C@]5(C)C4[C@@H](O)C[C@]3(C)[C@]2(C(=O)CO)O1 (stereo not given in full)	.	.	.	.	3.2µM*
COc1ccc(Nc2cc(C)c3cc(NC(=O)c4cc(OC)cc(OC)c4)ccc3n2)cc1	.	2%	-17%[46.1 µM]	.	.
Cc1cccn2c(CNCC3(c4ccccc4)CCCC3)c(C(=O)N3CCOCC3)nc12	2%	-5%	?	110%	8.9µM*
Cc1ccc(C(=O)CSc2nsc(C)c2C#N)cc1	-1%	4%	?	0.25µM*	0%
SMILES	AMA1-RON2 inh	AmpC inh detg	Lassa entry inh	AmpC inh no detg	Marburg entry inh
O=C(CSc1ncc(-c2ccccc2)[nH]1)Nc1cccc(Br)c1	.	-2%	13%[46.1 µM]	.	9%[46.1 µM]
CCN1CCN(c2nc3c(c(=O)[nH]c(=O)n3C)n2CCSc2nc3ccccc3s2)CC1	-2%	-2%	.	47%	5%
Cc1cccc(C)c1NC(=O)c1nc(S(=O)(=O)Cc2ccccc2)ncc1Cl	-11%	-2%	?	-32%	11µM*
O=C(N/N=C/c1sc(N2CCOCC2)nc1-c1ccccc1)c1ccccc1O	70%	?	1.3µM*	130%	7.9µM*
COC(=O)[C@H](N)Cc1ccc(Cl)cc1	.	.	.	.	-20%
CCOC(=O)C1C=CN=C1C (stereo not given)	.	.	.	.	14%
CC(=O)c1ccc2c(c1)N(CCCN1CCC(CCO)CC1)c1ccccc1S2	-6%	-6%	.	83%	.
O=c1/c(=C\c2ccccn2)sc2n1CN(c1ccccc1)CN=2	.	.	.	.	14%
Cc1cccc(CS(=O)(=O)c2nnc([C@H](Cc3ccccc3)NC(=O)OC(C)(C)C)o2)c1	6%	40µM*	-10%	-55%	16µM*
C=C(C)COc1ccc(-c2n[nH]c(C)c2-c2ccc(OC)c(OC)c2)c(O)c1	96%	9%	0.63µM*	-52%	?
CCOC(=O)C1(CCCc2ccccc2)CCN(C(=O)c2cncs2)CC1	5%	6%	?	138%	-25%[46.1 µM]
COc1ccc2c(c1)CO[C@H]([C@H](O)CO)[C@H]2C=CC#Cc1ccc(C(C)(C)C)cc1	.	.	.	.	-9%[14.2 µM]
Cc1cccc(N2CCN(C(=O)C(Cc3ccccc3)NC(N)=O)CC2)c1C (stereo not given)	-7%	-3%	.	96%	.
C=C(C)Cc1c(C)c(C#N)c2[nH]c3ccccc3n2c1=O	14%	-8%	?	-30%	13µM*
O=C1C=C(O)c2c(O)cc(O)c(O)c2C1=O	1µM*	.	.	.	.
Cc1cccc(/C=C/C(=O)c2cc(Br)ccc(=O)c2O)c1	?	-8%	?	32µM*	?
COc1ccc(NC(=O)c2c(C)oc3ccc(O)c(CN4CCN(Cc5ccccc5)CC4)c23)cc1Cl	.	22%	7.9µM*	.	?
COc1ccccc1NC(=O)Cn1c(=O)n(-c2ccc(C)cc2)c(=O)c2c1cnn2C	.	6%	15%[46.1 µM]	.	6%[46.1 µM]
Cc1ccc(NC(=O)c2oc3ccc(S(=O)(=O)N4CCC5(CC4)OCCO5)cc3c2C)cc1Cl	.	-6%	4%[46.1 µM]	.	.
CN1C2CCC1CC(OC(c1ccccc1)c1ccccc1N)C2 (stereo not given)	-5%	.	?	.	18µM*
Cc1ccc(-c2nnc(SCC(=O)NCCC(C)C)nc2-c2ccc(C)cc2)cc1	.	-2%	18%[46.1 µM]	.	.
NC(=O)c1ccc(-c2nc(-c3ccc4c(c3)OCO4)c(-c3ccccn3)[nH]2)cc1	.	.	6.3µM*	.	.
Cc1ccc(NC(=O)C(Cc2ccccc2)N2Cc3ccccc3C2=O)cc1Cl (stereo not given)	.	19%	-15%[46.1 µM]	.	.
COc1ccccc1N1CCN(C2=Nc3cccc4cccc2c34)CC1	?	-1%	?	67%	6.3µM*
